Potency and viability data for 12 compounds are collected here from PubChem BioAssay (NCATS).

Results filed as inconclusive are left out. A number with no mark means an inactive call. Active and inactive are the calls of the source. The call rests on the fitted dose curve; in most records, active means well fitted curve in the direction sought with a large enough effect; inconclusive means small, poorly fitted or top-dose-only effect, or another doubt; inactive means no such curve, though single readings can be large; an effect the other way counts as inactive or inconclusive.

A short description of assay [1]: Quantitative High-Throughput drug screen in 47 multiple myeloma cell lines against the NCATS MIPE library collection: KMS26_JCRB cell viability assay (AID 1918975). Further: nearly all actives have a fitted effect of over 45% in size.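 On viability (% of DMSO): 100% = DMSO-treated wells and 0% = wells with media only.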 An outline of the steps:
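Relative luminescence from CellTiter-Glo served as the viability signal, referenced to DMSO-treated (100%) and cell-free medium (0%) controls. Treatment lasted 48 hours at 37C with 500 cells per well.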

Assay [2] is described as follows: Quantitative High-Throughput drug screen in 47 multiple myeloma cell lines against the NCATS MIPE library collection: MMM1_PLB cell viability assay (AID 1918976). Further: nearly all actives have a fitted effect of over 35% in size. An outline of the steps:
(§1)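 Inhibition of viability over 48 h was scored by ATP content (CellTiter-Glo) in 500-cell wells. Zero and full viability were defined by media-only and DMSO-only wells.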

Assay [3] in a line: Quantitative High-Throughput drug screen in 47 multiple myeloma cell lines against the NCATS MIPE library collection: NCIH929_DSMZ cell viability assay (AID 1918978). Further: nearly all actives have a fitted effect of over 35% in size. An outline of the steps:
as §1

Assay [4] in a line: Quantitative High-Throughput drug screen in 47 multiple myeloma cell lines against the NCATS MIPE library collection: OCIMY1_PLB cell viability assay (AID 1918979). Further: nearly all actives have a fitted effect of over 35% in size.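 On viability: 100% = DMSO-only wells and 0% = cell-free media-only wells.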 An outline of the steps: as §1
Assay [5] in a line: Quantitative High-Throughput drug screen in 47 multiple myeloma cell lines against the NCATS MIPE library collection: MM1S_ATCC cell viability assay (AID 1918980). Further: nearly all actives have a fitted effect of over 45% in size.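 On viability (% of control): 100% = wells with DMSO only and 0% = wells with media only.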 An outline of the steps:
as §1

Assay [6] in a line: Quantitative High-Throughput drug screen in 47 multiple myeloma cell lines against the NCATS MIPE library collection: MM1R_ATCC cell viability assay (AID 1918981). Further: nearly all actives have a fitted effect of over 35% in size. The method, boiled down:
as §1

Assay [7] can be described thus: Quantitative High-Throughput drug screen in 47 multiple myeloma cell lines against the NCATS MIPE library collection: LP1_DSMZ cell viability assay (AID 1918982). Further: nearly all actives have a fitted effect of over 35% in size. The method, boiled down:
as §1

Assay [8] is described as follows: Quantitative High-Throughput drug screen in 47 multiple myeloma cell lines against the NCATS MIPE library collection: KMS28PE_JCRB cell viability assay (AID 1918983). Further: nearly all actives have a fitted effect of over 35% in size. An outline of the steps: as §1
A short description of assay [9]: Quantitative High-Throughput drug screen in 47 multiple myeloma cell lines against the NCATS MIPE library collection: L363_DSMZ cell viability assay (AID 1918984). Further: nearly all actives have a fitted effect of over 40% in size. Conditions: L363 myeloma viability, CellTiter-Glo ATP luminescence, 48 h; viability (% of control): at 45.8 µM (top of the series). The method, boiled down: as §1
(In general: ATP-based viability assays read luminescence as a measure of living cells.)

Assay [10] can be described thus: Quantitative High-Throughput drug screen in 47 multiple myeloma cell lines against the NCATS MIPE library collection: KMS34_JCRB cell viability assay (AID 1918985). Further: nearly all actives have a fitted effect of over 40% in size. The method, boiled down: as §1
Assay [11] is described as follows: Quantitative High-Throughput drug screen in 47 multiple myeloma cell lines against the NCATS MIPE library collection: OCIMY7_PLB cell viability assay (AID 1918987). Further: nearly all actives have a fitted effect of over 65% in size. Conditions: OCI-MY7 myeloma viability, CellTiter-Glo ATP, 48 h; viability (% of DMSO): at 45.8 µM (top of the series). The method, boiled down: as §1
The nature of assay [12]: Quantitative High-Throughput drug screen in 47 multiple myeloma cell lines against the NCATS MIPE library collection: OCIMY5_PLB cell viability assay (AID 1918988). Further: nearly all actives have a fitted effect of over 65% in size. An outline of the steps: as §1
Assay [13] can be described thus: Quantitative High-Throughput drug screen in 47 multiple myeloma cell lines against the NCATS MIPE library collection: OPM1_PLB cell viability assay (AID 1918989). Further: nearly all actives have a fitted effect of over 40% in size.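 On viability (% of control): 100% = DMSO-only wells and 0% = media-only wells.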 The method, boiled down:
as §1

The nature of assay [14]: Quantitative High-Throughput drug screen in 47 multiple myeloma cell lines against the NCATS MIPE library collection: SKMM1_PLB cell viability assay (AID 1919863). Further: nearly all actives have a fitted effect of over 35% in size. Conditions: SKMM1 myeloma viability, CellTiter-Glo ATP, 48 h; viability: active compounds read low. An outline of the steps: as §1
Assay [15] in a line: Quantitative High-Throughput drug screen in 47 multiple myeloma cell lines against the NCATS MIPE library collection: U266_ATCC cell viability assay (AID 1919864). Further: nearly all actives have a fitted effect of over 35% in size. The method, boiled down:
as §1

Assay [16] in a line: Quantitative High-Throughput drug screen in 47 multiple myeloma cell lines against the NCATS MIPE library collection: XG6_PLB cell viability assay (AID 1919865). Further: nearly all actives have a fitted effect of over 40% in size.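 On viability (% of control): 100% = DMSO-only wells and 0% = media-only wells.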 The method, boiled down:
as §1

Assay [17] in a line: Quantitative High-Throughput drug screen in 47 multiple myeloma cell lines against the NCATS MIPE library collection: XG1_PLB cell viability assay (AID 1919866). Further: nearly all actives have a fitted effect of over 35% in size. The method, boiled down: as §1
Assay [18] is described as follows: Quantitative High-Throughput drug screen in 47 multiple myeloma cell lines against the NCATS MIPE library collection: MOLP8_DSMZ cell viability assay (AID 1918977). Further: nearly all actives have a fitted effect of over 45% in size.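 On viability (% of control): 100% = DMSO-only wells and 0% = media-only wells without cells.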 An outline of the steps:
as §1

Broadly, the viability is the share of living cells, or the viability signal relative to a control.
Potency means the concentration at half of the fitted maximal effect.

On to `OC[C@H]1O[C@@H](O[C@H]2[C@@H](O)[C@@](O)(CO)O[C@@H]2CO)[C@H](O)[C@@H](O)[C@@H]1O`, for which the Potency entry in assay [1], in [3], in assay [4], in assay [5], in [6] and in [7] was “inactive” in each case. For the same compound, the Potency entry in assay [8], in assay [9], in [10], in [11], in assay [12] and in assay [13] was “inactive” throughout. For the same compound, the Potency result in [15] and in assay [16] was “inactive” in each case. Also, the Potency in assay [2] and in assay [17] was 3.72 µM (active) throughout. In addition, in assay [14], the viability was 96.6%.
As to `CC1C(=O)OC2C(O)C34C5CC(C(C)(C)C)C36C(OC(=O)C6O)OC4(C(=O)O5)C12O` (stereo not given), the Potency entry in assay [1], in assay [3], in [4], in [6], in assay [8] and in [11] was “inactive” in each case. The Potency entry in assay [15] is “inactive”. In addition, the Potency in [2] is 0.0187 µM (active); in assay [5], 20.9 µM (active); in assay [10], 23.5 µM (active); in assay [14], 11.8 µM (active).
`CN1CCN(c2cccc(Nc3nc4c(-c5ccc(S(C)(=O)=O)cc5)cccn4n3)c2)CC1`: the Potency was 20.9 µM (active) in assay [1]; 16.6 µM (active) in assay [2]; 9.35 µM (active) in assay [18]; 2.64 µM (active) in [3]; 16.6 µM (active) in assay [6]; 14.8 µM (active) in assay [7]. Further, the Potency is 16.6 µM (active) in [8]; 0.743 µM (active) in assay [11]; 4.69 µM (active) in assay [12]; 2.35 µM (active) in assay [13]; 18.7 µM (active) in [14]; 3.32 µM (active) in assay [15]. Further, the figures for the Potency in [16] and in [17] were 0.833 µM (active) and 0.372 µM (active), respectively.
As to `CO[C@H]1O[C@@H]2O[C@@]3(C)CC[C@@H]4[C@@H](C)CC[C@@H]([C@H]1C)[C@@]24OO3`, the Potency result in assay [1], in [4], in assay [5] and in [15] was “inactive” throughout. The Potency in assay [2] is 3.72 µM (active); in assay [3] it was 0.833 µM (active); in assay [6] it was 10.5 µM (active); in assay [8] it was 4.18 µM (active); in assay [11], 0.743 µM (active); in assay [13], 6.62 µM (active). In addition, the figures for the Potency in assay [16] and in [17] were 2.64 µM (active) and 2.96 µM (active), respectively.
With `CCCCC[C@H](O)C=C[C@H]1[C@H](O)CC(=O)[C@H]1CCCCCCC(=O)O`, the Potency result in [1], in assay [3], in assay [4], in assay [6], in [7] and in [8] was “inactive” each time. For the same compound, the Potency entry in [9], in assay [16] and in assay [17] was “inactive” throughout. Further, the Potency in assay [2] is 8.33 µM (active); in assay [5], 3.32 µM (active).
For the compound `O=C(Nc1cccc(Cl)c1)Nc1ncc(CCNc2ncnc3ccsc23)s1`, the Potency in assay [1] was 2.64 µM (active); in assay [2], 16.6 µM (active); in [18], 3.72 µM (active); in [4] it was 5.9 µM (active); in [5] it was 16.6 µM (active); in assay [6], 5.9 µM (active). Moreover, the Potency is 5.9 µM (active) in assay [8]; 6.62 µM (active) in assay [10]; 0.833 µM (active) in [12]; 6.62 µM (active) in assay [13]; 3.32 µM (active) in assay [14]; 16.6 µM (active) in assay [15]. The Potency in assay [16] is 4.18 µM (active); in assay [17] it was 1.32 µM (active).
Turning to `COc1ccc(CCC(=O)Nc2nc3ccc(Cl)cc3s2)cc1OC`, the Potency result in assay [1], in [18], in assay [6], in [8] and in assay [13] was “inactive” each time. Also, the Potency was 3.72 µM (active) in assay [2]; 18.7 µM (active) in assay [3]; 13.2 µM (active) in assay [5]; 16.6 µM (active) in [15]; 23.5 µM (active) in [16]; 16.6 µM (active) in assay [17].
As to `O[C@@H](COc1cccc2ncccc12)CN1CCN(C2c3ccccc3[C@@H]3[C@H](c4ccccc42)C3(F)F)CC1` (stereo not given in full), the Potency is 20.9 µM (active) in assay [1]; 26.4 µM (active) in assay [2]; 23.5 µM (active) in assay [18]; 11.8 µM (active) in [3]; 7.43 µM (active) in [5]; 18.7 µM (active) in assay [6]. The Potency was 23.5 µM (active) in assay [8]; 7.43 µM (active) in assay [11]; 18.7 µM (active) in assay [12]; 23.5 µM (active) in assay [13]; 23.5 µM (active) in assay [14]; 8.33 µM (active) in assay [15]. The Potency in assay [16] and in [17] was 7.43 µM (active) each time.
Turning to `COc1cc([C@H]2Oc3cc([C@H]4Oc5cc(O)cc(O)c5C(=O)[C@H]4O)ccc3O[C@H]2CO)ccc1O`, the Potency is 16.6 µM (active) in [1]; 7.43 µM (active) in assay [2]; 23.5 µM (active) in assay [3]; 20.9 µM (active) in assay [4]; 9.35 µM (active) in assay [5]; 23.5 µM (active) in assay [6]. Moreover, the Potency was 20.9 µM (active) in assay [8]; 20.9 µM (active) in assay [10]; 8.33 µM (active) in assay [11]; 10.5 µM (active) in [12]; 14.8 µM (active) in assay [13]; 23.5 µM (active) in assay [14]. Further, the figures for the Potency in [16] and in assay [17] were 14.8 µM (active) and 16.6 µM (active), respectively.
For the compound `Cc1cc(CS(=O)(=O)c2ccccc2)cc(OCc2ccc(CN3CCC[C@H]3CO)cc2)c1`, the Potency is 5.26 µM (active) in assay [1], 13.2 µM (active) in assay [2] and 20.9 µM (active) in assay [13]. The Potency result in assay [3], in [4] and in assay [10] was “inactive” each time.
For the compound `O=C(Nc1ncc(SCCN2CCCC2)s1)[C@]1(c2ccc(S(=O)(=O)C3CC3)cc2)C[C@@H]1C1CCCCC1`, the Potency in [1] is 23.5 µM (active); in [2], 14.8 µM (active); in assay [18], 16.6 µM (active); in assay [4], 26.4 µM (active); in assay [5], 20.9 µM (active); in assay [6], 16.6 µM (active). In addition, the Potency in [7] was 20.9 µM (active); in assay [8], 23.5 µM (active); in assay [9] it was 7.43 µM (active); in assay [10], 18.7 µM (active); in assay [12], 14.8 µM (active); in assay [13] it was 16.6 µM (active). Moreover, the Potency in assay [14] was 23.5 µM (active); in assay [15] it was 8.33 µM (active); in [16], 10.5 µM (active).
Take `CN1C(=O)C[C@H](C(=O)N[C@@H](Cc2cnc[nH]2)C(=O)N2CCC[C@@H]2C(N)=O)NC1=O`: the Potency entry in assay [1], in assay [7], in assay [8], in assay [9], in assay [11] and in [15] was “inactive” in each case. Moreover, the Potency was 4.69 µM (active) in [2]; 2.96 µM (active) in assay [10]; 20.9 µM (active) in assay [13]; 10.5 µM (active) in assay [16]; 10.5 µM (active) in assay [17].
